According to PubChem BioAssay AID485347 (National Center for Advancing Translational Sciences (NCATS), 2010):
In all, about 340,000 compounds went through this assay and about 1,200 (0.35%) were called active. This is one part of a sample in which actives are shown more often than they occur.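 The calls were made as follows: active = potentiation over 3 SD above the plate norm (cut at about 30% in these data); inactive = the rest.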

The compounds below were run against D(2) dopamine receptor (Homo sapiens) (UniProt P14416) (assay: HTS Assay for Positive Allosteric Modulators of the Human D2 Dopamine Receptor: Primary Screen for Potentiators). Settings: HEK293 T-REx D2, calcium flux, EC20 dopamine potentiation; at 10 µM; active compounds read high.
Chain of D(2) dopamine receptor (Homo sapiens) (P14416 whole entry, looked up): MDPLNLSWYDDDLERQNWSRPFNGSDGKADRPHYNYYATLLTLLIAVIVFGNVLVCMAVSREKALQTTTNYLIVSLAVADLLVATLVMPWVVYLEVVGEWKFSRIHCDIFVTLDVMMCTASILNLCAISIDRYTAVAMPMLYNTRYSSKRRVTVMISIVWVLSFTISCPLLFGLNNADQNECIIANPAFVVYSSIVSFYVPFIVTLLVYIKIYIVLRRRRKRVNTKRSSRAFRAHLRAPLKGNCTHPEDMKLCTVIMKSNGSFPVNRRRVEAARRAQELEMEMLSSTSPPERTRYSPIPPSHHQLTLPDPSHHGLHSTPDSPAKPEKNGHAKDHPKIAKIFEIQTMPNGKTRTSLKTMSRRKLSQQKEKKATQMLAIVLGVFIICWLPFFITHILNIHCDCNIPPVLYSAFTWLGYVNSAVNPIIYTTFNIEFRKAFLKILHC
From the text: NIH Chemical Genomics Center [NCGC] NIH Molecular Libraries Probe Centers Network [MLPCN] MLPCN Grant: NS064831-01 Assay Submitter (PI): David Sibley Dopamine receptors (DARs) are involved in the etiology and/or therapy of a number of neuropsychiatric and endocrine disorders. For instance, all receptor-based antiparkinsonian drugs work via stimulating the D2 DAR subtype whereas all FDA-approved antipsychotic agents are antagonists of this receptor. […] There are three different types of allosteric modulators that we are seeking, two of which will stimulate or augment receptor signaling, allosteric agonists and potentiators, while the third, allosteric antagonists, will attenuate receptor signaling. The present primary screening assay measures compound potentiation of an EC20 dopamine response by tracking calcium flux in a […], inducible Hek293 Trex D2 cell line.
Freshly passaged cells are plated in 1536 well black, clear bottom plates at a density of 4000 cells/well in 3 ul of complete media containing 1x tetracycline inducer. After an overnight incubation at 30 C in 5% CO2, cells are loaded with 2 ul of the no wash Calcium Assay Kit (ABD Bioquest) and incubated at room temperature for 30 to 90 minutes. A 10 cycle (1 second/cycle) baseline measurement is taken and then the FDSS online 1536 pintool delivers 23 nl of compound library (as well as dopamine controls) to the plate. The plate is measured for kinetically at 1 cycle/sec for 180 seconds and is considered to be the agonist portion of the assay (eg, compounds which activate a positive calcium response during this portion are flagged as potential agonists). Following the 180 second read, 1 ul of an EC20 of dopamine is delivered by an onboard pipette head. Measurements are taken kinetically for an additional 180 seconds.
Also: 0% is about no effect.

potentiation, active:
Cc1n[nH]c(=O)nc1N/N=C/c1cccs1 36.2%
O=C(COC(=O)c1ccc(NS(=O)(=O)c2cccs2)cc1O)Nc1ccc(F)cc1 35.7%
CCn1c(SCC(=O)N(C)C2CCS(=O)(=O)C2)nnc1-c1cccs1 (stereo not drawn) 43.3%
COc1ccc(C(C)=O)cc1CSc1nc2nc(C)cc(C)n2n1 34.5%
C=CCn1c(-c2ccc(Cl)cc2)ccc(C#N)c1=O 40.5%
CCOc1ccc(C(=O)NCCCN2CCCC2=O)cc1 30.7%
CC(=O)NS(=O)(=O)c1ccc(NC(=S)NC(=O)C(C)(C)C)cc1 33.2%
CCOC(=O)C1CCN(c2ncnc3c2oc2ccc(Br)cc23)CC1 34.7%
CN1C/C(=C/c2cccs2)C(=O)/C(=C\c2cccs2)C1 41.9%
COc1ccc(CNC(=O)COC(=O)/C=C/c2ccc(S(=O)(=O)N3CCOCC3)cc2)cc1 33.3%
CN(c1ccc(C(=O)NCc2ccccn2)cc1)S(C)(=O)=O 42.4%
CCOC(=O)N1CCC(c2cc(=O)n(-c3ccccc3)[nH]2)CC1 49.5%
COc1ccccc1N1CCN(C(=O)c2cc(-c3ccc(Cl)c(Cl)c3)on2)CC1 69.4%
Cc1cc2c(=O)n(C)c(SCC(=O)c3cc4ccccc4o3)nc2s1 30.1%
COc1ccc(C2=NOC(C(=O)NCc3ccco3)C2)cc1OC (stereo not drawn) 32.1%
Nc1nonc1-n1nnc(C(=O)N/N=C/C2CCCCC2)c1-c1ccccc1 38.6%
CCOc1ccc(NC(=S)N2CCCCCC2)cc1 30.1%
O=C(CCNC(=O)c1ccc(Br)cc1)NCCCc1ccccc1 33%

potentiation, inactive:
Nc1ncc(S(=O)(=O)Nc2ccc(OC(F)(F)F)cc2)cn1 -3.21%
C[N+](C)(C)CCNC(=O)c1c(O)c2c([nH]c1=O)CCCC2 13.8%
NC(=O)CSc1nc2c(oc3ccccc32)c(=O)n1Cc1ccccc1 4.88%
Cc1cccc(NC(=O)C2CCN(S(=O)(=O)c3c(C)noc3/C=C/c3ccco3)CC2)c1 2.71%
Cc1c(C)c2ccc(OCC(=O)N3CCN(c4cccc(Cl)c4)CC3)cc2oc1=O -6.58%
O=C(NCc1ccccn1)c1c(O)c2c([nH]c1=O)CCCC2 4.39%
CCN(c1ccccc1)S(=O)(=O)c1cc(C(=O)NCc2ccccn2)ccc1C -2.26%
COc1ccccc1N1CCN(c2ccc(=O)n(CC(=O)NCc3ccc(OC(C)C)cc3)n2)CC1 -2.29%
CCS(=O)(=O)N1CCc2cc(C(=O)N3CCN(c4ccccc4OC)CC3)ccc21 3.69%
Cc1cccc(N2CCN(C(=O)CN(C)S(=O)(=O)c3ccc4c(c3)CCC(=O)N4)CC2)c1C -3.34%
CCn1c(SCC(=O)c2ccc(Cl)s2)nnc1-c1cccs1 5.97%
COc1cccc(Cn2c(SCc3ccc(C(=O)N4CCCCC4)cc3)nc3ccncc32)c1 0.981%
COc1cccc(-n2cc(C(=O)NCc3cccc(Cl)c3)c3ccccc3c2=O)c1 3.92%
CCc1ccc(NC(=O)c2nn(-c3ccc(C)cc3)c(=O)n(C)c2=O)cc1 11.1%
CCOC(=O)N1CCc2c(sc(NCc3cccc(F)c3)c2C(=O)Nc2ccccc2OCC)C1 -0.26%
CCOC(=O)c1c(C)[nH]c(C)c1S(=O)(=O)N1CCC(C(=O)Nc2ccc(C)c(Cl)c2)CC1 1.42%
O=C(Nc1ccc(-c2nnc(-c3ccccc3)o2)cc1)C1CCCO1 (stereo not drawn) 15.5%
Cc1ccc2c(=O)c(C(=O)c3ccc(F)cc3)cn(CC(=O)NC3CCCCC3)c2n1 -9.33%
CN1CCN(C(=O)/C(=C\c2cccs2)NC(=O)c2cccs2)CC1 15.2%
Cc1cccc(N2CCN(S(=O)(=O)c3ccc4[nH]c5c(c4c3)CCCCC5)CC2)c1C 2.56%
Cc1ccc(NC(=O)c2nc(S(=O)(=O)Cc3cccc(C)c3)ncc2Cl)cc1 -4.73%
Cc1ccc(C)c(Oc2c(C(F)(F)F)oc3c(CN4CCN(C)CC4)c(O)ccc3c2=O)c1 -2.95%
Cc1ccc(NC(=O)CSc2nc3c([nH]c4ccccc43)c(=O)n2-c2ccccc2)cc1Cl 0.276%
Cc1cccc(C(CC(=O)NCC2(c3ccccc3)CCCC2)c2ccccc2)c1O (stereo not drawn) 8.89%
CCC(C)n1[nH]c(=O)c2c(C)cc(C)nc21 (stereo not drawn) 1.22%
Cc1ccc2nc(COc3cccc(NC(=O)Nc4ccc(C)c(Cl)c4)c3)cc(=O)n2c1 -1.63%
CCOc1ccc(CCNC(=O)c2csc3c2CCCCC3)cc1 -0.665%
Cc1ccc(CNC(=O)C2CC(=O)N(C3CCCCCCC3)C2)cc1 (stereo not drawn) 7.03%
COc1cccc(CNC(=O)c2ccc3c(Cl)c4c(nc3c2)CCCC4)c1 -3.62%
CCc1ccc(C2C(C(=O)Nc3ccccc3)=C(C)Nc3c(C(=O)Nc4ccc(C)cc4)cnn32)cc1 (stereo not drawn) 4.34%
COC(=O)COc1ccc(S(=O)(=O)N2CCOCC2)cc1 -3.49%
Cc1cccc(C(=O)N2c3nc(-c4ccco4)nn3C3(CCCCC3)[C@@H]3CCCC[C@@H]32)c1 11.9%
CCOC(=O)c1ccccc1NC(=O)CCc1c(C)nc2c(c1C)c(=O)n(C)c(=O)n2C -0.581%
O=C(Nc1ccc(S(=O)(=O)N2CCCCCC2)cc1)c1c(F)cccc1F 2.54%
O=C(Cn1cc(SCc2cccc(Cl)c2)c2ccccc21)N1CCCCC1 1.4%
COc1cccc(CSc2nc3nc(C)cc(C)n3n2)c1 -5.34%
CCN(CC(=O)Nc1ccccc1OC)C(=O)Cn1cnc2ccccc2c1=O 11.8%
COc1ccc(CNC(=O)C2CC(c3ccc(C(F)(F)F)cc3)=NO2)cc1 (stereo not drawn) 11.9%
CCCCc1nn2c(=O)cc(COC(=O)c3ccccc3NC(=O)C(C)(C)C)nc2s1 9.21%
CCOC(=O)c1ccc(N2C(=O)c3n[nH]c(-c4ccco4)c3C2c2ccc(O)cc2)cc1 (stereo not drawn) -20%
O=C(Nc1ccc(Br)cc1)c1cc2nc(-c3ccccc3)cc(-c3ccccc3)n2n1 -4.38%
CC(C)c1ccc(C(=O)NCCCc2ccccc2)cc1 -14.7%
Cc1ccc(C2C=C(c3ccc(Cl)cc3)Nc3nc(NC(=O)CCC(=O)O)nn32)cc1 (stereo not drawn) 5.1%
CCC(C)n1[nH]c(=O)cc1N (stereo not drawn) 2.87%
COc1ccc(C(=O)OCC(=O)N2CC(=O)Nc3ccccc32)cc1Br -9.38%
O=C(Nc1c(-c2ccc(F)cc2)nc2ccccn12)c1cccc(F)c1 12.9%
Cc1cc(F)ccc1NS(=O)(=O)c1ccc(-n2cccn2)cc1 -0.96%
COc1ccc(Cl)cc1-n1c(C)cc(C(=O)OCC(=O)N2CC(=O)Nc3ccccc32)c1C -19.1%
CCCSc1ncc(Cl)c(C(=O)Nc2c(C(=O)Nc3ccccc3)oc3ccccc23)n1 9.52%
CCn1c2ccccc2c2cc(CN3CCN(Cc4cccc(Cl)c4)CC3)ccc21 -11.2%
Cc1ccc(NC(=O)Cc2ccc(NC(=O)N3CCCCc4ccccc43)cc2)cc1 -2.54%
Clc1ccc(CSc2nncn3c2cc2occc23)cc1 0.301%
CCCN(CCC)CCNC(=O)c1ccc2c(c1)NC(=O)C(CS(=O)(=O)Cc1cccc(Br)c1)N2 (stereo not drawn) 0.677%
COc1cccc(C(=O)c2sc3nc(-c4ccccc4)cc(C(F)(F)F)c3c2N)c1 -10.4%
CN(c1ccc(C(=O)NCCC2=CCCCC2)cc1)S(C)(=O)=O -10.3%
CCOc1ccc(-n2c(SCC(=O)NCc3ccccc3)nc3n[nH]c(C)c3c2=N)cc1 -3.4%
Cc1cccc(NC(=O)c2ccc3nc(C(C)C)oc3c2)c1C -11.3%
Cc1c(Cl)cccc1NC(=O)Nc1ccc(C(=O)N2CCCC2)cc1 -6.53%
Cc1ccc(C)c(NC(=O)c2ccc3nccnc3c2)c1 10.6%
Cn1c(=O)[nH]c(=O)c2c1nc(N1CCN(C(c3ccccc3)c3ccccc3)CC1)n2CCO 3.98%
Cc1ccccc1CNC(=O)CCc1cn(Cc2ccccc2C)c2ccccc12 -1.4%
CCOC(=O)Cc1csc(NC(=O)CSc2ccc(Br)cc2)n1 -0.963%
Cc1c(NC(=O)CSc2cccc3cccnc23)c(=O)n(-c2ccccc2)n1C 13.1%
CCOc1ccc(NC(=O)CC2C(=O)N(c3cccc(OC)c3)C(=O)N2C2CCCCC2)cc1 (stereo not drawn) 2.76%
COc1ccccc1NC(=O)c1oc2ccccc2c1NC(=O)C(C)C -4.17%
O=C(CC1(O)C(=O)N(CN2CCOCC2)c2ccccc21)c1ccccc1 (stereo not drawn) -7.42%
Cc1cccc(OCCCC(=O)Nc2ccc(S(=O)(=O)N3CCCC3)cc2)c1 9.5%
O=C(CC12CC3CC(CC(C3)C1)C2)Nc1ccc2c(c1)COC2=O -3.01%
COc1ccc(-n2ccn(CC(=O)Nc3ccc(C)c(C)c3)c(=O)c2=O)cc1OC 6.27%
CN1CCN(C2(CNC(=O)COc3ccc(C(C)(C)C)cc3)CCCCC2)CC1 -18.8%
CCc1ccc(CNC(=O)c2ccc(CS(=O)c3ccc(Br)cc3)o2)cc1 (stereo not drawn) 3.07%
Cc1ccc(SCc2cc(=O)[nH]c(N3CCCCC3)n2)cc1 -9.08%
Cc1cc(C)n(S(=O)(=O)c2cccc([N+](=O)[O-])c2)n1 2.11%
CCOc1ccccc1C1CC(c2ccccc2)Nc2nc(N)nn21 (stereo not drawn) 14.5%
CC(=O)Nc1ccc(S(=O)(=O)Nc2cccc(NC(=O)C(C)(C)C)c2)cc1 0.479%
